A selection: hits, their analogues and other compounds. The true share with any hit is near 1.3%.
EBV gp42 inh: Epstein-Barr virus gp42 inhibitors, primary screen, biochemical, uHTS, fluorescence polarization | 220,000 compounds, 0.42% hits | Glycoprotein 42 (Epstein-Barr virus (strain AG876)), Q1HVG2 | Fluorescence polarization binding assay, mP read-out | AID 1085, 2008 | inhibition, % (tested at 21.74 µM); in the data active = inhibition above about 50%
MCL1 BIM primary: inhibitors of MCL1 binding to BIM-BH3, primary screen, biochemical, fluorescence polarization; Induced myeloid leukemia cell differentiation protein Mcl-1 (Homo sapiens), Q07820; GST-MCL1 / FITC-Bim-BH3 fluorescence polarization; inhibition, % at 10.9 µM; 320,000 compounds, 0.68% hits; AID 2057, 2009;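 active = inhibition above the mean inhibition of all tested compounds plus 3 SD, set per campaign, cut at about 40% in these data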;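 also: higher means more loss of mP so more displacement of Bim peptide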
BCLXL inh: inhibitors of human Bcl-xL, primary screen, biochemical, fluorescence polarization, HTS; GST-Bcl-xL / FITC-Bim BH3 peptide fluorescence polarization; AID 2129, 2009; inhibition, % at 10.9 µM; 320,000 compounds, 0.7% hits;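 active = inhibition above the mean of all tested compounds plus 3 SD, cutoff set per campaign, cut at about 30% in these data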;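 also: inhibitors lower millipolarization by displacing the labeled peptide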
GLD-1 TGE inh: GLD-1/TGE RNA complex disruptors, primary screen, biochemical, fluorescence polarization | inhibition, % at 5.96 µM | AID 2280, 2010 | purified GLD-1 + fluorescein TGE RNA | 320,000 compounds, 0.44% hits;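 active = percent inhibition above a per-plate cutoff, the plate mean of test compounds plus 3 SD, cut at about 30% in these data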
MEX-5 binding: MEX-5 zinc finger RNA-binding disruptors – biochemical, C. elegans, fluorescence polarization, MLPCN library, primary screen; Zinc finger protein mex-5 (Caenorhabditis elegans), Q9XUB2; MEX-5/FITC-TCR2 RNA binding; hits give low values; activity score (negative = inhibition of binding), % at 10 µM; 300,000 compounds, 0.38% hits;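 active = inhibition past about -25% in most replicates, and total fluorescence under double the plate's negative control median, limit read from the data; inconclusive = replicates evenly split on the limit, or fluorescence at least double controls; inactive = too little inhibition in most replicates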
Target sequence (Q9XUB2 whole entry, looked up): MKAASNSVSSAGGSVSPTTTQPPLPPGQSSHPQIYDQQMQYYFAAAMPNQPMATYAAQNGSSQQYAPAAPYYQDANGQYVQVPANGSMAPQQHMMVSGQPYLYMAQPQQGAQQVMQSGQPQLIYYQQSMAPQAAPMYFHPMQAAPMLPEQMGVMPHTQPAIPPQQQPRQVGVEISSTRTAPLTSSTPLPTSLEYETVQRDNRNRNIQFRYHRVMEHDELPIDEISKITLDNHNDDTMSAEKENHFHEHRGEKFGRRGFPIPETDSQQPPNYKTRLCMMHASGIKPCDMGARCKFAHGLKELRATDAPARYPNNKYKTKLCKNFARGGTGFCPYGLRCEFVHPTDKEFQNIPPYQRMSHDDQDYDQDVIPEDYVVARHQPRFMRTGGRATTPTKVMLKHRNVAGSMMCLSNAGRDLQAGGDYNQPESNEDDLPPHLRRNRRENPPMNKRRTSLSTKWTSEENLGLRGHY
Large screens that a line does not name were inactive.

O=C1N=c2ccccc2=C1c1sc(Nc2ccc(O)cc2)nc1O	EBV gp42 inh 63 (no result: MCL1 BIM primary, BCLXL inh, GLD-1 TGE inh, MEX-5 binding)
CSc1nc(=S)c2[nH]c(=S)[nH]c2[nH]1	MEX-5 binding -99 (no result: MCL1 BIM primary, BCLXL inh, GLD-1 TGE inh)
CCOc1cccc(C(=O)N(Cc2cccc(F)c2)C2CCS(=O)(=O)C2)c1 (centres undefined)	none (no result: EBV gp42 inh)
COc1ccccc1/C=C/C=C1\Oc2c(ccc(O)c2CN(C)C)C1=O	MCL1 BIM primary 42, BCLXL inh 53, MEX-5 binding inconclusive
O=C(N/C(=C\c1ccco1)C(=O)N1CCCC1)c1ccccc1	MCL1 BIM primary 41, BCLXL inh 40 (no result: EBV gp42 inh)
O=c1ccn(CCCBr)c(=O)[nH]1	none
O=C1CCCC2=C1C(c1cccs1)Nc1ccc3ncccc3c12 (centres undefined)	none
O=C(c1cccn2c(=O)c3cc4ccccc4cc3nc12)N1CCN(c2ccccc2)CC1	BCLXL inh 33
COC(=O)C1(c2ccccc2)NC(c2cccs2)C2C(=O)N(c3ccccc3)C(=O)C21 (centres undefined)	none
CC1(C)CC(=O)C2=C(C1)N1C(=C(C#N)C2c2ccc(Cl)cc2)N=C(N)c2ccccc21 (centres undefined)	GLD-1 TGE inh 61
COC(=O)c1ccc2c(c1)C(C)(C)C(/C=C/c1ccccc1O)=[N+]2C	GLD-1 TGE inh 40, MEX-5 binding inconclusive
CN(CCc1ccccn1)C(=O)CCC1CCCN(C(=O)c2ccsc2)C1 (centres undefined)	none
Cc1ccc(/C(O)=C/c2nc3cc(C)ccc3oc2=O)cc1	MEX-5 binding -120
CCCSCCCNC(=O)CC1Oc2ccccc2NC1=O (centres undefined)	EBV gp42 inh 68
CCOc1cc(/C=C/c2cccc[n+]2C)ccc1OCC(=O)Nc1ccc(C)cc1	MEX-5 binding -43 (no result: EBV gp42 inh)
COc1ccccc1Oc1ccc(NC(=O)c2ccc(Cl)cc2)cc1	none
Cc1cc(/C=C2\SC(=S)N(C)C2=O)c(C)n1-c1cccc(O)c1	none
COc1cc(/C=C/c2cccc[n+]2C)ccc1OCC(=O)Nc1ccccc1C	none (no result: EBV gp42 inh)
CC(C)[N+]1=C2C=CC=CC=C2SC12C([N+](=O)[O-])=CC(=[N+]([O-])[O-])C=C2[N+](=O)[O-] (centres undefined)	none
Cc1cc(/C=C2\SC(=S)N(Cc3ccco3)C2=O)c(C)n1-c1ccccc1	EBV gp42 inh 55, GLD-1 TGE inh 32
COc1cc(C)c(Br)cc1S(=O)(=O)NCCN1CCOCC1	none
CCOC(=O)COn1c(=O)c(-c2cc3ccccc3o2)[n+]([O-])c2ccccc21	MEX-5 binding -37
O=[N+]([O-])c1ccc(/C=N/Nc2ncccc2[N+](=O)[O-])s1	none (no result: EBV gp42 inh)
COC(=O)c1c(NC(=O)CC2Nc3ccccc3NC2=O)sc(C)c1C (centres undefined)	MEX-5 binding -32
CN1CCN(c2nc(-c3ccccc3)nc(-c3ccccc3)c2C#N)CC1	MEX-5 binding -26
COc1ccc(/C=C2\SC(c3ccc(C)cc3)=NC2=O)cc1OC	EBV gp42 inh 53, MEX-5 binding inconclusive
CCc1ccc(/C=C2/SC(=S)N(CCC(=O)Nc3ccc(C(=O)O)cc3)C2=O)cc1	BCLXL inh 189 (no result: EBV gp42 inh)
CCCCNC(=O)CC1Nc2ccccc2NC1=O (centres undefined)	BCLXL inh 32
CCn1nc(NC(=O)CC(C)C)c2cc3cccc(C)c3nc21	BCLXL inh 137 (no result: EBV gp42 inh)
Cc1cccc(NC(=O)CSc2nnnn2C)n1	EBV gp42 inh 75
COc1ccc2c(Cl)c(C(=O)N/N=C3\CCCC(=O)C3)sc2c1	BCLXL inh 40, GLD-1 TGE inh 129
O=C1NC(=Nc2ccccc2Cl)S/C1=C\c1cc([N+](=O)[O-])ccc1O	MEX-5 binding -40 (no result: EBV gp42 inh)
CN1/C(=C\C=C2/SC(=S)NC2=O)C(C)(C)c2ccccc21	BCLXL inh 37
CCOCCCNc1nc2c(C)cccn2c(=O)c1/C=C1\SC(=S)N(C(C)CC)C1=O (centres undefined)	EBV gp42 inh 133, MEX-5 binding inconclusive
COc1ccc(/C(O)=C/c2nc3ccccc3n(-c3ccccc3)c2=O)cc1	EBV gp42 inh 59, MEX-5 binding inconclusive
CN1C(=O)NC(c2cccc(F)c2)C2=C1CC(C)(C)CC2=O (centres undefined)	BCLXL inh 36 (no result: EBV gp42 inh)
Cc1oc2c(O)c(O)ccc2c(=O)c1-c1ccccc1	none
Clc1ccc(-c2nnc3sc(-c4ccc(Br)o4)nn23)cc1	GLD-1 TGE inh 58 (no result: MEX-5 binding)
COC(=O)c1c(C)[nH]c(C(=O)C(C)OC(=O)C2CC2)c1C (centres undefined)	none (no result: EBV gp42 inh, MEX-5 binding)
CCN(CC)c1ccc(C(=O)OCC(=O)Nc2cc(C)on2)cc1	none (no result: EBV gp42 inh, MEX-5 binding)
COC(=O)C(CC(C)C)NC(=O)c1cccs1 (centres undefined)	none (no result: MEX-5 binding)
COc1ccc2c3c(cccc13)OCC2=O	BCLXL inh 31
CCC1=NN2C(=N)/C(=C\c3ccc(OCc4cc(=O)n5nc(CC)sc5n4)c(OC)c3)C(=O)N=C2S1	EBV gp42 inh 63 (no result: MCL1 BIM primary, BCLXL inh, GLD-1 TGE inh)
O=C(Nc1ccc2nc3ccccc3nc2c1)c1ccccc1	EBV gp42 inh 73, BCLXL inh 31
COc1ccc(S(=O)(=O)N2CCN(C(=O)c3cc4c(s3)CCC4)CC2)cc1	none (no result: EBV gp42 inh, MCL1 BIM primary, BCLXL inh, MEX-5 binding)
CC1=NN(C(N)=S)C(=O)C1N=Nc1cccc(C)c1 (centres undefined)	none
COc1cc2c(cc1OC)C(c1ccccc1)NC(C)(C)C2 (centres undefined)	none (no result: EBV gp42 inh)
CCc1ccc[n+](-c2[nH]c(=O)sc2/C=N/N=C(\[O-])CCn2c3ccccc3c3ccccc32)c1	none
COc1ccc(NC(=O)c2cc3ccccc3o2)cn1	none (no result: EBV gp42 inh)
CN(C)CCCn1c(=O)n(CCc2ccccc2)c(=O)c2c3c(sc21)CCCCC3	BCLXL inh 56
Cc1c(Br)c(=O)oc2c(Br)c(O)ccc12	none
CSc1ccccc1NC(=O)CSc1nnc(Cc2ccccc2)o1	none (no result: EBV gp42 inh)
CCOCCCNc1nc2c(C)cccn2c(=O)c1/C=C1\SC(=S)N(CC(C)C)C1=O	EBV gp42 inh 104
Nc1cccnc1Oc1ccccc1F	none
O=C(Nc1ccc(Cl)cc1)Nc1cccc2nsnc12	BCLXL inh 48
S=c1nc(NCCc2ccccc2Cl)c2ccccc2[nH]1	none (no result: EBV gp42 inh, MCL1 BIM primary, BCLXL inh, GLD-1 TGE inh)
Cc1ccc(-n2cccc2/C=C2\C(=N)N3N=C(c4ccco4)SC3=NC2=O)cc1	EBV gp42 inh 67
CCOC(=O)C(Cc1ccccc1)NC(=O)CCc1nnc2ccc(N3CCCC3)nn12 (centres undefined)	none (no result: EBV gp42 inh)
Oc1c(C=Nc2ccccc2Cl)[nH]c2ccccc12	BCLXL inh 39, MEX-5 binding -29
O=C(O)c1cccc(O)c1O	none (no result: EBV gp42 inh)
